According to PubChem BioAssay:
A number with no mark means an inactive call. Activity calls are given as the source filed them. Rule as the data show it, unless noted: active = inhibition above about 30%; inactive = the rest.

Assays:
[1] = target: Nuclear receptor coactivator 3 (Homo sapiens) (UniProt Q9Y6Q9); assay: NCOA3 GAL4-fusion reporter inhibition – cell-based, luminescence, quadruplicate, confirmation (AID 588792;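 active = mean inhibition over 43.08%, the solvent-only control mean plus 3 SD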;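 also: 0% = DMSO treated cells and 100% = gossypol at 36 µM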); settings: HEK293 GAL4-SRC3 luciferase reporter, at 3.6 µM, active compounds read high
Chain of Nuclear receptor coactivator 3 (Homo sapiens) (Q9Y6Q9 whole entry, looked up, the tested form may be a part): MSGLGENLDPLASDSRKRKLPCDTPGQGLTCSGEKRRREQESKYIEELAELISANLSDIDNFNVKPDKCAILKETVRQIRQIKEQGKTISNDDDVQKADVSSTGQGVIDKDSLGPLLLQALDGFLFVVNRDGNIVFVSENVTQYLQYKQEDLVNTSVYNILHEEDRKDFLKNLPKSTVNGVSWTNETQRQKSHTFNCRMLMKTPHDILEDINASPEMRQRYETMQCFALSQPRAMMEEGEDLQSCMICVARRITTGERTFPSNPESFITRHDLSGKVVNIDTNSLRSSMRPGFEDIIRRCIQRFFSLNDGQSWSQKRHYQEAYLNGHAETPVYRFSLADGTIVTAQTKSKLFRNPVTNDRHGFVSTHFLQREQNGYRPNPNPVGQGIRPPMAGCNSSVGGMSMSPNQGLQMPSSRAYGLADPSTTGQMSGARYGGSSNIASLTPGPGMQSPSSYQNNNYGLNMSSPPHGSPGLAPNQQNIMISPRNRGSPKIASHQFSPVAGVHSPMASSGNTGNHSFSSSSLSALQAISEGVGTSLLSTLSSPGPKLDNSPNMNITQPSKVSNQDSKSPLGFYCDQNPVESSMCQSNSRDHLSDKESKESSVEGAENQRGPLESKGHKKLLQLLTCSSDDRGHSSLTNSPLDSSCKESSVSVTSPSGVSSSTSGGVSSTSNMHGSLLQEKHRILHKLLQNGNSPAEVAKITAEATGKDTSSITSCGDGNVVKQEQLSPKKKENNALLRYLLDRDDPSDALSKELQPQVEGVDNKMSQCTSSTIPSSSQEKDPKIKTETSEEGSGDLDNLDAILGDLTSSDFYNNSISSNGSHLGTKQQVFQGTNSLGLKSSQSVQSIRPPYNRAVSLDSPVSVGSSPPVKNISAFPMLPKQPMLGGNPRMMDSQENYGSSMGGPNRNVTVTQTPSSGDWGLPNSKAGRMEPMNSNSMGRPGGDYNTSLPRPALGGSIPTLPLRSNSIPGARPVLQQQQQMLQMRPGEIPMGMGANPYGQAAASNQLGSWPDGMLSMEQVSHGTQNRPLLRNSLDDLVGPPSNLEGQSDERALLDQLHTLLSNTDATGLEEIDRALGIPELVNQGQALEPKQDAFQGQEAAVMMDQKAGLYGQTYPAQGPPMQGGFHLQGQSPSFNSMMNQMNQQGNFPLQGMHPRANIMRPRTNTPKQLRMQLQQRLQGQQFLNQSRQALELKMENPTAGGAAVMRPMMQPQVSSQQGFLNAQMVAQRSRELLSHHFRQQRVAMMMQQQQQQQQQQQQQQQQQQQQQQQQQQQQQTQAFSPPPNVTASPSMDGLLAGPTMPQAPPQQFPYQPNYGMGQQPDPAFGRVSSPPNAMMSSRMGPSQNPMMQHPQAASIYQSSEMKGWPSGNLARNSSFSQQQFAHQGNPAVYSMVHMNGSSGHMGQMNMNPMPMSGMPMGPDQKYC

[2] = system: transactivating tegument protein VP16 (Human herpesvirus 1), Gal4-VP16 luciferase reporter; assay: repression of VP16-driven luciferase reporter – cell-based, luminescence, high throughput, counter-screen for SRC3 inhibitor project (AID 588794); settings: mammalian cells, at 3.6 µM, active compounds read high

Q: Which inhibition [1] does the source give for `Cc1cc(C)c2nc3nc(C)cc(C)c3c(N)c2c1` here?
A: 24.5%

Q: And the inhibition [2]?
A: 57.9% (active)

Q: With `Cc1ccc(S(=O)(=O)NCCC(=O)N2CCN(c3ccccc3)CC2)cc1C` as the compound, how does the inhibition [1] read?
A: 6.68%

Q: What about the inhibition [2] of the same compound?
A: -3.89%

Q: What does the source list for `CCCCNC(=O)c1onc(CSc2cc(C)cc(C)c2)c1C(=O)NCCCC`?
A: inhibition [1]: 7.83%; inhibition [2]: 4.86%

Q: Which results are given for `Nc1ncnc(Sc2ccc(Cl)cc2)c1[N+](=O)[O-]`?
A: inhibition [1]: 13.4%; inhibition [2]: 9.09%

Q: With `N#CCc1ccc(NC(=O)c2ccc(S(=O)(=O)N3CCOCC3)cc2)cc1` as the compound, how does the inhibition [1] read?
A: -11.6%

Q: What about the inhibition [2] of the same compound?
A: -6.42%

Q: With `Cc1cccc(NNC(=O)C(=O)NNc2cccc(C)c2)c1` as the compound, how does the inhibition [1] read?
A: 18.6%

Q: And the inhibition [2]?
A: 24.3%

Q: With `S=C(Nc1cccc2ccccc12)NN1CCCCCC1` as the compound, how does the inhibition [1] read?
A: 43.8% (active)

Q: And the inhibition [2]?
A: 33% (active)

Q: Which results are given for `COc1ccc(OCCOCC(O)CN2CCOCC2)cc1` (stereo not drawn)?
A: inhibition [1]: -13.2%; inhibition [2]: -8.92%

Q: For `CC(=O)Nc1cccc(C(=O)/C=C/c2ccc(Br)cc2)c1`, which inhibition [1] is on record?
A: 10.8%

Q: What about the inhibition [2] of the same compound?
A: 11%

Q: `Cc1ccc2[nH]c(C(=O)N/N=C/c3ccccc3O)c(C)c2c1` was tested. Which inhibition [1] did it give?
A: 65.9% (active)

Q: What about the inhibition [2] of the same compound?
A: 67.7% (active)

Q: Which results are given for `CC(=O)c1c(C(C)=O)c(C)n(-c2ccc3ncccc3c2)c1C`?
A: inhibition [1]: 15.4%; inhibition [2]: 6.55%

Q: Which results are given for `Cc1ccc2occ(/C=N/NC(=O)c3ccccc3Br)c(=O)c2c1`?
A: inhibition [1]: 40.7%; inhibition [2]: 28.5%

Q: What does the source list for `Cc1nnsc1-c1onc(C)c1C(=O)Nc1cc(Cl)cc(Cl)c1`?
A: inhibition [1]: 15.8%; inhibition [2]: 13.8%

Q: With `O=C(COc1ccc(Cl)cc1)NCc1nnc(SCC(=O)NC2CCCCC2)o1` as the compound, how does the inhibition [1] read?
A: 3.51%

Q: What about the inhibition [2] of the same compound?
A: 3.49%

Q: What does the source list for `CCN(CC)S(=O)(=O)c1cc(NC(=O)C(C)OC(=O)c2[nH]c(C)c(C(C)=O)c2C)ccc1C` (stereo not drawn)?
A: inhibition [1]: 16%; inhibition [2]: 8.36%

Q: What does the source list for `CCCc1nn(C)c(C(=O)Nc2cccc(Cl)c2)c1Cl`?
A: inhibition [1]: 15%; inhibition [2]: 0.8%

Q: For `O=C(NC(=S)Nc1cccc2cnccc12)c1ccccc1`, which inhibition [1] is on record?
A: 51.4% (active)

Q: What about the inhibition [2] of the same compound?
A: 44.1% (active)

Q: Which results are given for `C=CC[C@@H](CC(=O)N(CCO)Cc1ccccc1)C(=O)N[C@@H](C)COC(=O)[C@@H](CC=C)Cc1ccc(F)cc1`?
A: inhibition [1]: 5.89%; inhibition [2]: -1.92%

Q: How did the inhibition [1] turn out when `COc1c(Cl)cc(Cl)cc1/C=C/C(=O)c1ccc(NC(=O)c2cccs2)cc1` was run?
A: 48.7% (active)

Q: And the inhibition [2]?
A: 26.6%

Q: With `C=CCn1c(SCC(=O)NC2CCCC2)nnc1-c1ccccn1` as the compound, how does the inhibition [1] read?
A: -14.7%

Q: What about the inhibition [2] of the same compound?
A: -2.97%

Q: For `CCOC(=O)C1CCCN(c2c(NCCCN(C)c3ccccc3)c(=O)c2=O)C1` (stereo not drawn), which inhibition [1] is on record?
A: -9.14%

Q: What about the inhibition [2] of the same compound?
A: -3.6%

Q: Which inhibition [1] does the source give for `O=C(Nc1ccc(N2CCN(c3ncccc3C(F)(F)F)CC2)nc1)c1cccs1` here?
A: -7.92%

Q: What about the inhibition [2] of the same compound?
A: 7.03%

Q: How did the inhibition [1] turn out when `CCCCCCC(=O)NNC(=O)CC(=O)Nc1ccccc1C(=O)O` was run?
A: 4.52%

Q: And the inhibition [2]?
A: -10.2%

Q: What does the source list for `Cc1cccc(Oc2sc(C(=O)c3ccccc3)c(N)c2C#N)c1`?
A: inhibition [1]: 34.8%; inhibition [2]: 5.81%

Q: Which inhibition [1] does the source give for `Cc1ccc(NC(=O)C2c3ccccc3-c3ccccc32)cc1` here?
A: 9.64%

Q: What about the inhibition [2] of the same compound?
A: 6.56%

Q: `O=C(C1=C(O)C(=O)N(CCN2CCOCC2)C1c1cccc([N+](=O)[O-])c1)c1cccs1` (stereo not drawn) was tested. Which inhibition [1] did it give?
A: -8.15%

Q: What about the inhibition [2] of the same compound?
A: -1.72%

Q: Which results are given for `CCC(C)(C(=O)NC1CCCC1)N(C(=O)CNC(C)=O)c1ccc(C)cc1` (stereo not drawn)?
A: inhibition [1]: 0.65%; inhibition [2]: -7.27%

Q: What does the source list for `Cc1ccc(C(=O)C[n+]2ccc(Cc3ccccc3)cc2)cc1`?
A: inhibition [1]: -4.6%; inhibition [2]: 14.8%

Q: What does the source list for `CCOC(=O)CCCCC1C(CCCC(=O)OCC)C=NN1C` (stereo not drawn)?
A: inhibition [1]: -16%; inhibition [2]: -3.48%

Q: Which results are given for `CCCC(=O)NC(c1ccc2c(c1)OCO2)c1cc(Cl)c2cccnc2c1O` (stereo not drawn)?
A: inhibition [1]: 40.7%; inhibition [2]: 25.3%

Q: For `O=C(NNC1=Nc2ccccc2SC1)c1ccc(Cl)cc1`, which inhibition [1] is on record?
A: 24.6%

Q: What about the inhibition [2] of the same compound?
A: 5.18%

Q: What does the source list for `CC1(C)CC(=O)C=C(C#CC2(O)CCCCC2)C1`?
A: inhibition [1]: 19%; inhibition [2]: 1.31%

Q: What does the source list for `COc1cccc(-c2csc3ncnc(Sc4nnnn4C)c23)c1`?
A: inhibition [1]: 5.54%; inhibition [2]: 21.9%

Q: Which inhibition [1] does the source give for `O=C(N/N=C/c1ccccc1O)c1ccncc1` here?
A: 14.8%

Q: And the inhibition [2]?
A: 13.7%
